Experimental data taken from PubChem BioAssay (NCATS).
Results filed as inconclusive are left out. Entries that show only a call come without a potency. Calls of active or inactive are those of the source. Calls follow the shape of the dose curve; as a rule, active = well fitted curve in the direction sought with a large enough effect; inconclusive = small, poorly fitted or top-dose-only effect, or another doubt; inactive = no such curve, though single readings can be large; an effect the other way counts as inactive or inconclusive.

Target: Calcium and integrin-binding protein 1 (Homo sapiens) (UniProt Q99828)
Assay: Primary qHTS for Identification of Calcium Integrin Binding Protein 1 (CIB1) Competitor (AID 1508620);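 also: GST tagged CIB1 binding a fluorescein labelled alphaIIb integrin peptide tracer; top concentration of the series differs between compounds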
Conditions: CIB1-GST / FITC-alphaIIb peptide fluorescence polarization; series mostly up to 57.7 µM
In short: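 CIB1-GST (1 uM final) and compound incubated 15 min at room temperature before adding FITC-alphaIIb peptide tracer (100 nM final). Competition for binding read by fluorescence polarization (ex 480, em 540) after another 15 min at room temperature.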

Calcium and integrin-binding protein 1 (Homo sapiens), sequence (Q99828 whole entry, looked up): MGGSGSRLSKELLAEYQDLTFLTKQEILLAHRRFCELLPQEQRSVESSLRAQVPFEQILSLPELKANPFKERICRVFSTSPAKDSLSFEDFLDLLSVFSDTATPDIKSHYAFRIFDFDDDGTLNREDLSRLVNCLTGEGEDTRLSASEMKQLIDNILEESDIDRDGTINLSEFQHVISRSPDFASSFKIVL

Row | SMILES | outcome
1 | C[C@]12COC(=O)C[C@@H]1CC[C@@H]1[C@H]2CC[C@@]2(C)[C@H]1CC[C@]2(C)O | inactive
2 | CSCC[C@@H](NC(=O)[C@@H](Cc1ccccc1)NC(=O)CNC(=O)CNC(=O)[C@@H](N)Cc1ccc(O)cc1)C(=O)O | inactive
3 | COc1ccc(C(c2ccc(OC)cc2)C(Cl)(Cl)Cl)cc1 | inactive

Test system: not listed separately
Assay: Primary qHTS for small molecule stabilizers of the endoplasmic reticulum resident proteome: Secreted ER Calcium Modulated Protein (SERCaMP) assay (AID 1508630)
Conditions: SH-SY5Y GLuc-SERCaMP (Gaussia luciferase released on ER calcium loss) secretion, thapsigargin, luminescence; series mostly up to 38.4 µM
In short: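 The SH-SY5Y reporter protocol was run at 3 concentrations up to 38.3 uM (primary) or 11 concentrations (follow-up): 16 h compound, 100 nM thapsigargin for 4 h, then extracellular luciferase luminescence.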

Row | SMILES | Potency
4 | CN1[C@H]2CC(O)C[C@H]1[C@H]1O[C@H]12 (some centres undefined) | inactive
5 | CN[C@@H]1Cc2cccc3[nH]c(=O)n(c23)C1 | inactive
6 | COc1ccc2c(c[n+](C)c3c4cc5c(cc4ccc23)OCO5)c1OC | inactive
7 | CO[C@H]1CCC(O[C@H]2C[C@H]([C@]3(C)CC[C@]4(C[C@H](O)[C@@H](C)[C@@H]([C@@H](C)C=C(C)C(=O)[C@H](C)C[C@H](C)C(=O)O)O4)O3)O[C@]3(O[C@@H]([C@H]4O[C@@](O)(CO)[C@H](C)C[C@H]4C)C[C@H]3C)[C@H]2C)O[C@H]1C (some centres undefined) | inactive
8 | C[C@@]12OC(=O)[C@]1([C@@H](O)[C@@H]1C=CCCC1)NC(=O)[C@H]2CCCl | inactive
9 | COc1cc([C@@H]2c3cc4c(cc3[C@@H](O)C3COC(=O)C32)OCO4)cc(OC)c1O (some centres undefined) | inactive
10 | COCC1(CO)C(=O)C2CCN1CC2 (centres undefined) | inactive
11 | S=C(SSC(=S)N1CCCCC1)N1CCCCC1 | inactive
12 | C#CC1(O)CCC2C3CCC4=CC(=O)CCC4(C)C3CCC21C (centres undefined) | inactive
13 | O=c1[nH]c2ccc(Cl)cc2c(N[C@@H]2CN3CCC2CC3)c1-c1nc2ccccc2[nH]1 | inactive
14 | Cc1c(C(=O)Nc2cccc(C(F)(F)F)c2)cc(-c2ccccc2)n1CCCN1CCOCC1 | inactive
